Source: PubChem (National Center for Advancing Translational Sciences (NCATS))
Only some compounds are listed: those with a hit (about 17% of all), similar ones and a draw of the others.
ClpP mod: qHTS Assay for Activators of ClpP; ATP-dependent Clp protease proteolytic subunit (Bacillus subtilis (strain 168)), P80244; purified B. subtilis ClpP, FRET peptide cleavage, 20 min; 1.9% of 340,000 active; Potency, µM (top dose mostly 57.5 µM); active = well fitted falling curve with a large enough effect; inconclusive = small, poorly fitted or top-dose-only effect; inactive = no such curve, though single readings can be large or run the other way; note: the source files actives as falling curves though it sought activators and does not explain the sign; nearly all actives have a fitted effect of over 65% in size
Target sequence (P80244 whole entry, looked up): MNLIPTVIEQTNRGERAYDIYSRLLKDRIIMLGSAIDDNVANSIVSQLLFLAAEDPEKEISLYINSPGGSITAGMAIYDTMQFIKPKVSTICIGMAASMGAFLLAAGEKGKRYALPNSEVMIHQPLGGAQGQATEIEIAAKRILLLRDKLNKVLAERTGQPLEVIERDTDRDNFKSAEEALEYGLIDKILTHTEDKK
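Purified B. subtilis ClpP, 10 microg/mL final in Tris/HCl pH8 with KCl, BSA, glycerol and Tween-20, cleaved an Abz/nitrotyrosine-quenched decapeptide. Fluorescence (ex 320, em 430) was read at 0 and 20 min at room temperature. Delta was normalized to 5.8 microM ADEP and DMSO/no-enzyme controls.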
DT40 TDP1 no CPT: qHTS for Inhibitors of human tyrosyl-DNA phosphodiesterase 1 (TDP1): qHTS in cells in absence of CPT. DT40 Tdp1-/- hTDP1 cells, no CPT, ATP luminescence, 48 h. Potency, µM (doses to about 46.2 µM), hits mostly inhibitors. 15% of 420,000 active; note: nearly all actives have a fitted effect of over 55% in size
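Chicken DT40 Tdp1-/- cells stably complemented with human TDP1 were seeded at 400 cells/well with DMSO in place of 20 nM camptothecin. After compound pinning, cells grew at least 48 hr at 37 °C; viability read by CellTiter-Glo luminescence.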
DT40 TDP1 CPT: qHTS for Inhibitors of human tyrosyl-DNA phosphodiesterase 1 (TDP1): qHTS in cells in presence of CPT; 12% of 420,000 active; Potency, µM (doses to about 46.2 µM), hits mostly inhibitors; AID 686979, 2013; chicken DT40 Tdp1-/-;hTDP1 cells + 20 nM CPT, ATP luminescence, 48 h; note: nearly all actives have a fitted effect of over 55% in size
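Chicken DT40 Tdp1-/- cells stably complemented with human TDP1 were seeded at 400 cells/well in medium containing 20 nM camptothecin, exposed to pin-transferred compounds, and grown at 37 °C for at least 48 hr. Viability was read as ATP luminescence.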
TDP1 inh: qHTS Assay for Inhibitors of Tyrosyl-DNA Phosphodiesterase (TDP1); Tyrosyl-DNA phosphodiesterase 1 (Homo sapiens), Q9NUW8; recombinant TDP1, AlphaScreen DNA substrate cleavage; Potency, µM (top dose mostly 130 µM), actives largely listed as inhibitors; 0.28% of 350,000 active; note: nearly all actives have a fitted effect of over 40% in size
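Steps: enzyme plus compound, 15 min RT; add biotin/phosphotyrosine-FITC oligonucleotide (15 nM final), react 5 min; add donor/acceptor beads (10 ug/ml final), 10 min; read AlphaScreen. Tdp1 at 1 nM final.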
Numbers stand for hits; i = inactive; ? = inconclusive; nt = no result shown; ! = not confirmed by another sample; [ ] = another dose, or the depositor's remark. Unless noted, calls come from the whole dose curve; as a rule, active = well fitted curve in the direction sought with a large enough effect; inconclusive = small, poorly fitted or top-dose-only effect, or another doubt; inactive = no such curve, though single readings can be large; an effect the other way counts as inactive or inconclusive.

SMILES	ClpP mod	DT40 TDP1 no CPT	DT40 TDP1 CPT	TDP1 inh
CC(=O)NS(=O)(=O)c1ccc(NC(=O)c2cccn(Cc3ccc(Cl)cc3)c2=O)cc1	i	i	i	i
Cc1ccccc1Cn1cccc(C(=O)Nc2cc(Cl)ccc2C#N)c1=O	i	i	i	i
CN1CCN(c2ccc(/C=C3\C(=O)NC(=S)N(c4cccc(Br)c4)C3=O)o2)CC1	i	16.4µM	16.4µM	i
Cc1nnc(NC(=O)c2cccn(Cc3ccc(Cl)cc3)c2=O)s1	i	i	i	i
Cc1ccc(C2=NC(C)(C)N3C2C3c2ccc([N+](=O)[O-])cc2)cc1 (configuration not stated)	i	21µM	?	i
CN(CCC(N)CC(=O)NC1C=CC(n2ccc(N)nc2=O)OC1C(=O)O)C(=N)N (configuration not stated)	nt	i	?	i
Oc1ccc2c3c1O[C@H]1[C@@H](O)CC[C@]4(O)[C@H](C2)N(CC2CCC2)CC[C@@]314	nt	nt	nt	i
O=C(CN1CCCCC1)c1ccccc1	i	i	i	nt
CSc1ccc(CN2CCC2(C)C(=O)Nc2cccc(NS(C)(=O)=O)c2)cc1 (configuration not stated)	i	23.1µM	18.4µM	nt
C1CN(P2(N3CC3)=NP(N3CC3)(N3CC3)=NP(N3CC3)(N3CC3)=N2)CCO1 (configuration not stated)	i	1.3µM	0.581µM	nt
COC(=O)C1=C(C(=O)OC)SC2(S1)C(C(=O)OC)=C(C(=O)OC)Sc1c2ssc1=O	i	0.184µM	0.092µM	nt
CCN1C[C@]2(COC)[C@H](O)C[C@H](OC)[C@]34C1C([C@H](OC)[C@H]23)[C@]1(OC(C)=O)C2[C@@H](OC(=O)c3ccccc3)C(O)(C[C@H]24)[C@@H](OC)[C@@H]1O	nt	i	i	i
O=C(O)c1cccc(NC(=O)N2C[C@H]3C[C@@H](C2)c2cccc(=O)n2C3)c1	i	i	i	nt
Cc1ccc(S(=O)(=O)N(C)C[C@H]2Oc3ncc(Br)cc3C(=O)N([C@H](C)CO)C[C@@H]2C)cc1	i	23.1µM	i	nt
CN(C)S(=O)(=O)c1cc(NC(=O)C[N+]23CCN(CC2)CC3)ccc1Cl	i	i	i	i
Cc1ccc(/C=C/C(=O)C2C(=O)c3ccccc3C2=O)cc1	i	?	16.4µM	i
C[C@@H]1CN([C@H](C)CO)C(=O)c2c(c3ccccc3n2C)-c2ccccc2CO[C@H]1CN(C)C(=O)Cc1ccccc1	i	13µM	23.1µM	nt
CCCC/C=C/[C@@H](NP(=O)(c1ccccc1)c1ccccc1)c1ccccc1OC	nt	nt	nt	i
CCOCCSc1nc2c(c(-c3cccs3)c1C#N)CC/C2=C/c1cccs1	i	?	?	i
[O-][Cl+]O	nt	nt	nt	i
CCC(=O)Nc1cc(C(=O)O)ccc1S(=O)(=O)c1ccc(C)cc1	i	i	i	20µM
COC(=O)C1=C(c2ccc(Cl)c(C(F)(F)F)c2)C[C@@H]2CC[C@H]1N2C	i	i	?	i
Cc1ccc(-[n+]2c(Cc3nn(-c4ccccc4)c(C)[n+]3-c3ccc(C)cc3)nn(-c3ccccc3)c2C)cc1	i	i	i	nt
CCOc1ccccc1NC(=O)c1ccccc1N(C)S(=O)(=O)c1ccc(C)cc1	i	?	?	nt
CN(c1ccc(OCC(=O)N2CCN(C/C=C/c3ccccc3)CC2)cc1)S(=O)(=O)c1cccs1	i	5.8µM	13µM	i
SMILES	ClpP mod	DT40 TDP1 no CPT	DT40 TDP1 CPT	TDP1 inh
COC(=O)c1cc(NC(=O)Cn2nc(-c3ccccc3)c3c(c2=O)CCCC3)cc(C(=O)OC)c1	i	18.4µM	?	i
Oc1cc(Cl)cc(Cl)c1Cl	i	i	?	i
COC(=O)[C@H]1[C@H]2C[C@@H]3c4[nH]c5cc(OC)ccc5c4CCN3C[C@H]2C[C@@H](OC(=O)/C=C/c2cc(OC)c(OC)c(OC)c2)[C@@H]1OC	i	13µM!	?	nt
O=C(c1ccc2c(c1)ncn2C1CCCCC1)N1CCC2(CC1)OCCO2	i	4.61µM	6.51µM	i
C[C@@H]1CN([C@@H](C)CO)C(=O)CCCn2nncc2CO[C@H]1CN(C)C(=O)Oc1ccccc1	i	i	i	nt
CNC(=O)Oc1ccc2c(c1)[C@@]1(C)CCN(C)[C@@H]1N2C	nt	i	i	i
c1cc2c3c(cccc3c1)CC2	i	i	i	nt
CN(C)S(=O)(=O)c1ccc(C(=O)NNc2nc(-c3ccccc3)c3cc(Br)ccc3n2)cc1	i	?	?	i
